Assay outcomes (PubChem)
The list is not random: actives were taken first. Their share in the collection is about 2.3%.
SIRT5 block: SIRT5 desuccinylase inhibitors, primary screen, biochemical, fluorescence imaging, single point, set 5. NAD-dependent protein deacylase sirtuin-5, mitochondrial (Homo sapiens), Q9NXA8. Purified SirT5, succinyl-peptide AMC, trypsin-coupled fluorescence. inhibition, % at 15 µM. 1.1% of 330,000 active; in the data active means inhibition above about 15%; inconclusive means no clear call, values can overlap the other calls
ERp5 inh: inhibitors of ERp5-driven insulin aggregation, primary screen, biochemical, turbidity, absorbance 650 nm, single point; 0.05% of 350,000 active; Protein disulfide-isomerase A6 (Homo sapiens), Q15084; inhibition, % at 9.99 µM; AID 651711, 2012; 90 min;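 active means mean replicate inhibition above about 25%, with every replicate also reaching it, limit read from the data, passing the limit was not always enough; inconclusive means only one of those two criteria met; inactive means neither criterion met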
DENV2 CPE: inhibitors of DENV2 cytopathic effect, primary screen, cell-based, plate reader, single concentration | DENV2-infected cells, cytopathic effect rescue | CPE inhibition, % at 9.99 µM | 1.7% of 350,000 active | AID 651640, 2012; in the data active means CPE inhibition above about 20%, passing the limit was not always enough; inconclusive means no clear call, values can overlap the other calls; tested in BHK-21 cells;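 further: 0% = median of neutral control wells and 100% = median of positive control wells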
Rtt109 HAT inh: inhibitors of C. albicans Rtt109/Vps75 HAT, primary screen, biochemical, ThioGlo CoA-SH fluorescence, plate reader. Histone acetyltransferase RTT109 (Candida albicans (strain SC5314 / ATCC MYA-2876)), …. purified Rtt109/Vps75, 4 h. inhibition, % at 34.9 µM. 0.16% of 330,000 active. AID 540336, 2011;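 active means inhibition of at least 50% in every replicate; inconclusive means best replicate reaches 50% inhibition but some replicates fall short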
PDI turbidity: inhibitors of human PDI, primary screen, biochemical, turbidity, single point, plate reader. PDI insulin aggregation turbidity, A650, 90 min. Protein disulfide-isomerase (Homo sapiens), P07237. AID 588391, 2011. inhibition, % at 10 µM. 0.052% of 350,000 active;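 active means mean inhibition across replicates of 30% or more, whatever share of single replicates reach that level; inconclusive means mean inhibition below 30% while every single replicate reaches 30%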
Target sequence (P07237 whole entry, looked up): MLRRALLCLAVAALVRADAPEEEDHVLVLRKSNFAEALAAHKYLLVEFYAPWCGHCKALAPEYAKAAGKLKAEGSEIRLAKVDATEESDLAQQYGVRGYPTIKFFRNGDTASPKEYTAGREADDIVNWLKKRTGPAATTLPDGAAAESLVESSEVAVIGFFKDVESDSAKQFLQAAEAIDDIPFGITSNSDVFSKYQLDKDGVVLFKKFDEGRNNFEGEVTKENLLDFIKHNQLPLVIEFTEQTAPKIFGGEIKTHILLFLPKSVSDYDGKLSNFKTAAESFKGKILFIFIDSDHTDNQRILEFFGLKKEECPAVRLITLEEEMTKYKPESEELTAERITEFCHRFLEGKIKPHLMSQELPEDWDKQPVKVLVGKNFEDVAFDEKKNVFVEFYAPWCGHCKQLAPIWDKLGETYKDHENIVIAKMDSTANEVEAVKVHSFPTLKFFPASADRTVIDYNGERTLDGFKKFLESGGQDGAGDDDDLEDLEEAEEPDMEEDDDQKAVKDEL
Numbers without * were called inactive; ? = inconclusive; . = no result given; ! = not active in a repeat.

SMILES | SIRT5 block | ERp5 inh | DENV2 CPE | Rtt109 HAT inh | PDI turbidity
O=C(C[C@@H]1C[C@@H]2c3cc(NC(=O)Cc4ccncc4)ccc3O[C@@H]2[C@@H](CO)O1)NCCN1CCCCC1 | 1 | -3 | 77* | . | .
CCN(CC)CCCC(C)Nc1nccc2c(Cl)cccc12 (stereo not given) | -6 | 6 | 49* | 1 | 0
C[C@@H]1CN([C@H](C)CO)C(=O)c2ccccc2-c2ccccc2CO[C@H]1CN(C)C(=O)c1cc(Cl)cc(Cl)c1 | 5 | -1 | 29* | . | .
O=C1CN(C(=O)NCC(=O)N[C@H](Cc2ccccc2)C(=O)O)c2ccccc2N1 | 0 | 3 | -10 | 0 | .
Cc1ccc(-c2ccc3c(c2)O[C@@H](CN(C)Cc2ccccc2)[C@@H](C)CN([C@@H](C)CO)S3(=O)=O)cc1 | 32* | 1 | ? | . | .
CC(C)CC1NC(=O)c2ccccc2-n2c1nc1ccccc1c2=O (stereo not given) | 2 | 3 | 40* | . | .
Cc1ccc(S(=O)(=O)Nc2ccc3c(c2)C(=O)N([C@H](C)CO)C[C@@H](C)[C@H](CN(C)C(=O)Nc2cccc4ccccc24)OCCCC[C@@H](C)O3)cc1 | -1 | -2 | -8 | . | .
CCCC(=O)Nc1ccc2c(c1)OC[C@@H](C)N(CCC(F)(F)F)C[C@H](C)[C@H](OC)CN(C)C2=O | 4 | -2 | 7 | . | .
Clc1ccccc1CN1CCN(/N=C/C=C\c2ccco2)CC1 | 28* | -1 | -1 | -11 | -1
Cc1ccc(S(=O)(=O)N(C)C[C@@H]2OCCCC[C@@H](C)Oc3ccc(NS(=O)(=O)c4ccc(F)cc4)cc3C(=O)N([C@H](C)CO)C[C@@H]2C)cc1 | 4 | -2 | 5 | . | .
CNC[C@H]1Oc2ccc(NC(=O)Cn3cnnn3)cc2C(=O)N([C@H](C)CO)C[C@@H]1C | 2 | 1 | 12 | . | .
O=C(Nc1ccccc1)N[C@H](Cc1ccccc1)Cn1cc(CN2C(=O)COC[C@H]2c2ccccc2)nn1 | 1 | -5 | 21* | . | .
C/C=C/c1cnc2c(c1)C(=O)N([C@H](C)CO)C[C@@H](C)[C@@H](CN(C)C(=O)Nc1ccccc1F)O2 | -7 | -4 | 30* | . | .
O=C1CCCC(c2ccccc2)N1 (stereo not given) | . | -6 | 60* | -1 | -9
Cc1cc(C(=O)Nc2ccc3c(c2)C(=O)N(C)[C@@H]2CC[C@H](CC(=O)NCC(F)(F)F)O[C@@H]2CO3)no1 | 3 | -2 | -6 | . | .
CN(C)CC(=O)N[C@@H]1CC[C@@H](CCNC(=O)C2CCCC2)O[C@H]1CO | 4 | 1 | 1 | . | .
Cc1ccc(C(=O)N2CC(=O)Nc3ccc(F)cc3C2c2ccccc2)cc1 (stereo not given) | 15* | 3 | 18 | -5 | -7
Cc1cc(C(=O)Nc2cccc3c2O[C@H](CN(C)C(=O)Nc2ccc(C(F)(F)F)cc2)[C@@H](C)CN([C@H](C)CO)C3=O)n(C)n1 | 2 | 0 | 38* | . | .
O=C1COc2cc(ccc2[N+](=O)[O-])Oc2ccc(cc2Cl)C(=O)CCCCO1 | 18* | 4 | 9 | 7 | 2
CN(Cc1ccccc1)C(c1ccnc2ccccc12)c1nnnn1-c1ccc2c(c1)OCCO2 (stereo not given) | 39* | 1 | -4 | . | .
O=C(C[C@H]1C[C@H]2c3cc(NC(=O)NC4CCCC4)ccc3O[C@H]2[C@H](CO)O1)NCc1ccccc1F | 7 | 0 | 3 | . | .
Cc1ccc(S(=O)(=O)N(C)C[C@@H]2Oc3cc(C4=CCCC4)ccc3S(=O)(=O)N([C@H](C)CO)C[C@H]2C)cc1 | 3 | -1 | 79* | . | .
C[C@H](CO)N1C[C@H](C)[C@H](CN(C)CC2CCCCC2)Oc2c(NC(=O)Nc3ccc4c(c3)OCO4)cccc2C1=O | -3 | 0 | 6 | . | .
C[C@H]1CN([C@@H](C)CO)C(=O)c2cc(NC(=O)Nc3ccc(F)cc3)ccc2O[C@@H]1CN(C)C(=O)Nc1ccc(F)cc1 | -1 | -2 | ? | . | .
NCCCCCNC(=O)[C@@H]1C[C@@H]2C(=O)N[C@@H](Cc3ccccc3)C(=O)N2[C@@H]1c1cccc(OCCO)c1 | 10 | 1 | 1 | . | .
SMILES | SIRT5 block | ERp5 inh | DENV2 CPE | Rtt109 HAT inh | PDI turbidity
CC(C)CC#Cc1ccc2c(c1)O[C@@H](CN(C)C(=O)c1ccccn1)[C@H](C)CN([C@H](C)CO)S2(=O)=O | 3 | -2 | 9 | . | .
C[C@H](CO)N1C[C@H](C)[C@H](CN(C)Cc2ccccc2)OCc2ccccc2-c2ccccc2C1=O | 4 | 0 | -9 | . | .
COCC(=O)Nc1ccc2c(c1)C(=O)N(C)[C@@H]1CC[C@H](CC(=O)NCc3ccccc3)O[C@@H]1CO2 | -15 | 1 | 3 | . | .
CCO[C@@H]1OC(C(=O)NCc2ccccc2)=C[C@H](c2coc3ccccc3c2=O)[C@H]1CCCO | -2 | -5 | 47* | -3 | 8
C[C@H]1CN([C@@H](C)CO)C(=O)c2cc(NC(=O)C3CCCCC3)ccc2O[C@H]1CN(C)Cc1ccc(-c2ccccc2)cc1 | 40*! | -2 | -3 | -5 | -18
C/C=C/c1cnc2c(c1)C(=O)N([C@@H](C)CO)C[C@@H](C)[C@H](CN(C)S(=O)(=O)c1ccccc1)O2 | -4 | 5 | -2 | . | .
CNC(=O)C[C@H]1CC[C@@H]2[C@H](COc3ccc(NC(=O)c4ccc(F)c(F)c4)cc3C(=O)N2C)O1 | -2 | 2 | 95* | . | .
COC(=O)C1=C(C)N(Cc2cccc(C(F)(F)F)c2)C(=NCc2ccc(OC)cc2)NC1c1ccccc1C(F)(F)F (stereo not given) | 15* | 0 | -14 | . | .
C[C@@H]1CN([C@@H](C)CO)C(=O)c2cc(NS(=O)(=O)c3ccccc3)ccc2O[C@@H]1CN(C)Cc1ccc(Oc2ccccc2)cc1 | 20* | -1 | 12 | . | .
CC(C)NC(=O)Nc1ccc2c(c1)C(=O)N([C@@H](C)CO)C[C@@H](C)[C@H](CN(C)C(=O)Nc1ccc(C(F)(F)F)cc1)OCCCC[C@@H](C)O2 | 2 | -1 | ? | . | .
CC(C)CC#Cc1ccc([C@H]2[C@H]3CN(C(=O)NC4CCCC4)CCCCN3[C@H]2CO)cc1 | 9 | 1 | . | . | .
C[C@@H]1CN([C@H](C)CO)C(=O)c2cc(NC(=O)Cc3cn(C)c4ccccc34)ccc2O[C@H]1CN(C)Cc1ccc(C(=O)O)cc1 | -1 | -3 | -7 | . | .
CCN1CCN(C(=O)/C=C/c2ccc(OC)c(OC)c2)CC1 | -4 | 1 | 20* | -4 | 4
C/C=C/c1ccc([C@H]2[C@@H](CO)N(CC3CC3)[C@@H]2CNC(=O)NC(C)C)cc1 | 4 | 2 | 24* | . | .
CCc1ccccc1C1C(=O)c2ccccc2C1=O | 10 | 1 | -1 | 10 | -1
C[C@H]1CN([C@@H](C)CO)C(=O)c2c(c3ccccc3n2C)-c2ccccc2CO[C@H]1CN(C)C(=O)Nc1ccc(-c2ccccc2)cc1 | -1 | -7 | -2 | . | .
O=C(Nc1ccccc1)N[C@H]1CC[C@@H](CCn2cc(C3(O)CCCC3)nn2)O[C@H]1CO | 4 | -2 | -1 | . | .
O=C(C[C@H]1C[C@@H]2c3cc(NC(=O)Nc4ccccc4F)ccc3O[C@@H]2[C@@H](CO)O1)NCC1CC1 | 0 | -1 | 9 | . | .
C[C@@H]1CCCCO[C@H](CN(C)Cc2ccc3c(c2)OCO3)[C@H](C)CN([C@H](C)CO)C(=O)c2cc(NS(=O)(=O)c3cn(C)cn3)ccc2O1 | . | . | 10 | . | .
C[C@H](NC(=O)C[C@H]1CC[C@H]2[C@@H](COC[C@H](O)CN2C(=O)Nc2ccccc2)O1)c1ccccc1 | 3 | -3 | -11 | . | .
